The campaign covered roughly 68,000 compounds. About 2,700 (4%) showed an effect of 50% or more. Shown is part of a subset that was picked to be rich in strong results.
tested on: Plasmodium berghei; experiment: Screen against P. berghei liver stage (PbLuc), transformed with Luciferase, at 2uM; format: functional, HepG2; conditions: tested at 2 uM

Row | SMILES | INHIBITION [%]
1 | CN(C)C(=O)c1n[nH]c2c1CN(Cc1nccs1)CC2 | -8.84
2 | Cc1ccc(OCC(C)NS(C)(=O)=O)cc1 (configuration not stated) | 41.84
3 | O=C1CCC2(CCN(Cc3cscn3)CC2)CN1CC1CCCO1 (configuration not stated) | 40.47
4 | CC(Cc1ccccc1Cl)NC(=O)Nc1cnn(CC(N)=O)c1 (configuration not stated) | -7.81
5 | CCc1sc(-c2nnc(CNCCn3cc(C)cn3)o2)cc1C | 53.03
6 | Cc1ncc2c(n1)CN(Cc1nnc(-c3ccccc3)o1)CC2 | 33.5
7 | COc1ccc(CC(=O)N2CCC(c3nncn3C)CC2)cc1F | 54
8 | Cc1ccccc1-n1c(C)cc(C(=O)N2CCn3c(C)nnc3C2)c1C | -61.5
9 | CN(CCOCC1CC1)C(=O)Nc1ccc(C#N)c(Cl)c1 | -47.52
10 | CC(C)CC(C)N(C)C(=O)CCn1cccn1 (configuration not stated) | 62.51
11 | COc1cccc2c1N(Cc1nc(C3CC3)no1)CCC2 | 64.22
12 | CC(C)C(NC(=O)NCc1cccnc1N(C)C)c1cccs1 (configuration not stated) | -16.65
13 | Cc1cnc2c(S(=O)(=O)NC(=O)C(C)OCC3CC3)cccc2c1 (configuration not stated) | 28.97
14 | Cc1cc(C(=O)N2CC[C@@H]3CN(CCC(C)C)S(=O)(=O)[C@@H]3CC2)no1 | 36.44
15 | O=C(c1ccccc1)C1CCN(C(=O)CC2COCCN2)CC1 (configuration not stated) | -13.88
16 | Cc1cccc(CN2C(=O)CCC23CCN(Cc2cccn2C)CC3)n1 | 17.39
17 | NC(=O)c1ccc(OCCCN2C[C@H](C3CC3)[C@@H](N)C2)cc1 | 9.56
18 | COc1cc(CN(C(=O)Nc2cccnc2OC)C2CC2)ccc1O | -34.31
19 | CSCCC(=O)NCc1cc2n(n1)CCCN(C1CCCCC1)C2 | -12.95

Row | SMILES | INHIBITION [%]
20 | Cc1cc(C)c(CNC(=O)NCCOc2ccc3c(c2)CCC3)c(=O)[nH]1 | 14.11
21 | CCCN1CCCC1Cn1nc(C)cc1C (configuration not stated) | 60.23
22 | CC=C(C)C(=O)NS(=O)(=O)c1ccc(Cl)cn1 | -40.56
23 | N#Cc1ccc(SCCOCCO)c(Cl)c1 | 53.63
24 | O=C(NCc1ccon1)c1c(F)cc(Br)cc1F | 1.04
25 | CN(C)C(c1ccccn1)C1CCC(CNC(=O)CC2CCCC2)CC1 (configuration not stated) | 0.64
26 | COc1cc(C#N)ccc1OCC(=O)NS(=O)(=O)c1ccccc1 | -0.89
27 | CC(C)C(CNCc1cccc2c1OCO2)N1CCOCC1 (configuration not stated) | 21.72
28 | CCCSc1ncc(-c2nccn2CCO)cn1 | 52.98
29 | Cc1cc(NCC2CCCO2)cc(=O)n1C (configuration not stated) | -0.15
30 | O=C(CC1CC1)N1CCC2(COCc3cnc(N4CCOCC4)nc32)C1 (configuration not stated) | 51.72
31 | CC(CNC(=O)c1c[nH]nn1)Oc1ccc(Cl)cc1 (configuration not stated) | -4.64
32 | N#Cc1nc(COc2ccc3c(c2)OCO3)oc1N1CCCC1 | -9.89
33 | CCOCC1CN(Cc2cnn(C)c2)Cc2nn(C)cc21 (configuration not stated) | 19.44
34 | COc1ccc(C(=O)NCCN2CCC(c3cccs3)CC2)cc1OC | 66.04
35 | COc1cc(C(C)=O)ccc1OC12CCCN(CC1)C2 (configuration not stated) | -18.6
36 | NC(=O)CCOc1ccc(NC(=O)c2ccccc2OC(F)F)cc1 | 58.14
37 | O=C1OC2(CCN(CC3CCCO3)CC2)CN1CCc1ccccc1 (configuration not stated) | -38.59
38 | CN(C)CCCn1ccnc1C1CCCN(c2ncc(Cl)cc2F)C1 (configuration not stated) | -18.59

Row | SMILES | INHIBITION [%]
39 | Cc1nc(C)n(CC(=O)N2CCc3ncc(Cl)cc3C2)n1 | 44.9
40 | O=S(=O)(C1CC1)N1CCCn2nnc(Cn3cccc3)c2C1 | 23.81
41 | CC(C)(CO)CCCNC(=O)NC1(c2cccc(F)c2)CC1 | 57.16
42 | CCCSCC(=O)N1CCC2(CC1)CC(c1ccccc1)CN(C)C2 (configuration not stated) | 33.16
43 | c1ccc(SCCN2CCN(CCn3cncn3)CC2)cc1 | 30.62
44 | Cc1cnc(CN2CCOC(CNc3cccnn3)C2)cn1 (configuration not stated) | 18.31
45 | COc1cccc(OCCc2cncc(C(N)=O)c2)c1 | -18.52
46 | CC(C)c1noc(C(C)N2CCN(Cc3nnc(C4CC4)o3)CC2)n1 (configuration not stated) | 58.52
47 | O=C(C1=CCCC1)N1CCC[C@]2(C[C@@H](OCc3ccccn3)CO2)C1 | 3.72
48 | CNC(=O)c1ccccc1NCc1ncnn1C | 54.03
49 | O=C(CCC1CCCO1)NCc1ccc(Br)cc1F (configuration not stated) | 1.52
50 | CCc1ncc2c(n1)CN(CC(=O)Nc1nncs1)CC2 | 21.12
51 | NC1CC(C(F)(F)F)=NC=C1c1ccccc1 (configuration not stated) | 25.93
52 | COc1ccccc1OC1(C(=O)O)CCN(c2nc(C)cnc2C)CC1 | 33.9
53 | CCOc1ncccc1C(=O)N1CCCC(c2nccn2CCOC)C1 (configuration not stated) | -32.59
54 | CC(C(=O)Nc1ccc2ccccc2c1)N1CCC(n2ccnc2)CC1 (configuration not stated) | -17.84
55 | Cc1cccc(CN2Cc3[nH]nc(COCC4CC4)c3C2)n1 | -4.06
56 | COCCN1CCc2ncnc(NC(C)C)c2CC1 | 3.6
57 | COC(=O)[C@H](CCSC)NC(=O)Cc1c(C)nn(-c2ccccc2)c1C | 4.89
